40 molecules from PubChem BioAssay AID2782 (National Center for Advancing Translational Sciences (NCATS), 2010) can be followed below.

Results filed as inconclusive are left out. A call without a number means that no potency is given here. The source made the active and inactive calls. Calls come from the whole dose curve; as a rule, active = well fitted inhibition curve with a large enough effect in the polarisation, with a control signal flat (not every such curve was filed as active); inconclusive = small, poorly fitted or top-dose-only effect, or effect the other way, or a change in a side signal; inactive = no such curve, though single readings can be large or run the other way; the % refers to the polarisation.
Potency is the fitted concentration of half-maximal effect.

The nature of this assay: Confirmation of Inhibitors Targeting the Menin-MLL Interaction in MLL Related Leukemias: Competition With Texas Red Labeled MLL-derived Mutant Peptide. The following applies: fluorescence polarization, Texas Red MLL peptide displacement; series mostly up to 94.6 µM. An excerpt:
qHTS Assay for Inhibitors Targeting the Menin-MLL Interaction in MLL Related Leukemias
NIH Chemical Genomics Center [NCGC]
NIH Molecular Libraries Probe Centers Network [MLPCN]
Assay Submitter (PI): Jolanta Grembecka, Tomasz Cierpicki, University of Virginia
Translocations of the MLL (Mixed Lineage Leukemia) gene are frequently found in human leukemias affecting both children and adults. Fusion of MLL to one of more than 60 genes results in generation of oncogenic proteins upregulating Hox genes, which are vital to blood cell development. Patients harboring fusion of the MLL gene suffer from aggressive leukemias and respond poorly to available therapies. All of the oncogenic fusion proteins have a preserved N-terminal fragment of MLL that has been identified to interact with menin. It has been recently discovered that association with menin is critical to the leukemogenic activity of the MLL fusion oncoproteins. Selective targeting of the menin-MLL interaction could provide an attractive therapeutic approach to develop novel drugs for MLL-related leukemias. Small molecules blocking the menin-MLL interaction should reverse the oncogenic potential of MLL fusion proteins.
We have developed and optimized a fluorescence polarization-based assay for the identification of Menin-MLL inhibitors. The assay was run employing two different MLL-derived peptides. The present assay uses a 12 amino acid peptide labeled with fluorescein at its N-terminus. This peptide consists of the menin high affinity binding motif from MLL and is potently bound by menin. Another peptide with a mutated sequence, labeled with Texas Red, was used in parallel as a less stringent screen for inhibitors.
The present assay was run to confirm the activity of hits from the primary screen using the peptide with a mutated sequence, labeled with Texas Red.
The Menin protein, the MLL-wild type (w.t.) derived peptide (N-terminal 12 amino acids), the MLL-derived peptide labeled with Texas Red and the MLL-w.t. peptide labeled with Fluorescein were kindly supplied by laboratory of Dr. Jolanta Grembecka, University of Virginia. All protein and peptide solutions were stored in single use aliquots at -80C. The Eu3+ Cyrptate-conjugated mouse monoclonal antibody anti-6 Histidine (Eu3+-AB) and the Streptavidin-XL665 conjugate (XL665) were purchased from Cisbio International (Bedford, MA). All antibody and XL665 conjugate solution stocks were stored in single use aliquots at -20C. The Buffer components for all assays were purchased from Sigma-Aldrich (St. Louis, MO) and Invitrogen (Carlsbad, CA).
1. FP reaction buffer: 50 mM Tris-HCl pH 7.5, 50 mM NaCl, 1mM DTT.
Before use, 0.05% BSA is added.
2. Menin protein, MLL-w.t. labeled with fluorescein, MLL-mutant peptide labeled with texas red.
Stored in singe use aliquots at -80C.
3. MLL-w.t. unlabeled peptide as positive control: 10 uM final in FP buffer.
1. Prepare Menin at 200 nM, MLL-w.t.-fluorescein at 25 nM, and MLL-mutant-texas red at 50 nM mixture in FP buffer.
2. Prepare Menin at 200 nM, MLL-w.t.-fluorescein at 25 nM, MLL-mutant-texas red at 50 nM, and 10 uM MLL-w.t. unlabeled mixture in FP buffer.
3. Prepare MLL-w.t.-fluorescein at 25 nM and MLL-mutant-texas red at 50 nM mixture in FP buffer.
3. Dispense 4 ul per well of reagent in step 1 in columns 2, 4 - 48 in a black 1536 well plate, dispense 4 ul per well of reagents from steps 2 and 3 in columns 1 and 3 respectively. Incubate plate at ambient for 15 minutes.
4. Transfer 23 nl per well of compound to plate and incubate at ambient for 1 hr.
5. Read fluorescence polarization for each label using the PerkinElmer Envision.
Envision protocol for fluorescein: FITC FP Dual Enh Mirror, Excitation filter 480, Emission filter (1) P-pol 535, Emission filter (2) S-pol 535
Envision protocol for texas red: FP Dual Enh Mirror, Excitation filter 555, Emission filter (1) P-pol 632, Emission filter (2) S-pol 632
For the molecule `CCN1C(=O)[C@@H]2C(C(=O)c3cnccn3)=NN[C@@H]2C1=O`, the Potency entry is “inactive”.

Consider `COc1ccc(-c2csc(NC(=S)NC(=O)/C=C/c3ccc(C(C)C)cc3)n2)cc1OC`, for which the Potency is 17.8 µM (active).

Turning to `O=C(NCC1CCCO1)c1ccc(OC2CCN(C(=O)C3CC3)CC2)cc1` (stereo not given), the Potency result was “inactive”.

As for `COc1ccc(OC)c(C(c2c(C)[nH][nH]c2=O)c2c(C)[nH][nH]c2=O)c1`, the Potency entry was “inactive”.

In the case of `O=C(c1cc(F)c(F)cc1Cl)N1CCN(c2ncccn2)CC1`, the Potency entry was “inactive”.

Regarding `COc1ccc(NC(=O)N2CC[C@@]3(CCCN(C(=O)c4csnn4)C3)C2)cc1`, the Potency entry is “inactive”.

Consider `OC(c1ccccn1)(c1ccccn1)c1ccccn1`, for which the Potency entry was “inactive”.

For `C[N+]1(CCNC(=O)/C=N/O)CCCCC1`, the Potency entry was “inactive”.

With `Cc1cc(N/N=C/c2ccc(O)cc2)c2cccc(C)c2n1`, the Potency is 71 µM (active).

For the molecule `CCCCC(=O)NC(=S)Nc1nnn(CCC)n1`, the Potency entry is “inactive”.

`NC(=O)c1cc2ccccc2o/c1=N/NC(=O)c1cccc(F)c1`: the Potency entry is “inactive”.

Turning to `Cn1c(=O)n(C)c2cc3[nH]cnc3cc21`, the Potency result is “inactive”.

For `O=C(/C=C/c1ccccc1)c1cccs1`, the Potency result is “inactive”.

Regarding `Cc1ccccc1-c1cncnc1NC1CCNCC1`, the Potency was 126 µM (active).

Turning to `Cc1ccc(C#CC(C)(O)C(C)(C)C)cn1` (stereo not given), the Potency result is “inactive”.

Regarding `O=C(Nc1cc(Br)ccc1O)c1cc(-c2ccccc2)on1`, the Potency is 20 µM (active).

Regarding `O=C1C(Cl)=C(NCCN2CCOCC2)C(=O)c2ncccc21`, the Potency entry was “inactive”.

For `Cc1nn(-c2ccccc2)c2nc(N)c(C(N)=O)cc12`, the Potency result is “inactive”.

In the case of `CCN1CCN(CC(=O)Nc2ccc(C(C)=O)cc2)CC1`, the Potency result is “inactive”.

`CC(=O)O[C@H]1CSC[C@H]1NC(=O)c1ccccc1`: the Potency entry is “inactive”.

Regarding `CCC(c1nnnn1Cc1ccc(F)cc1)N1CCN(C2CCCCC2)CC1` (stereo not given), the Potency was 35.5 µM (active).

With `O=C(Nc1nccs1)C(Br)C(Br)c1ccccc1` (stereo not given), the Potency entry is “inactive”.

`Cc1c(C(=O)OCC(=O)Nc2ccc(S(N)(=O)=O)cc2)oc2c1ccc1ccccc12`: the Potency result is “inactive”.

Take `O=C(NC(=S)Nc1nc(-c2ccc(Br)cc2)cs1)c1cccnc1`: the Potency entry is “inactive”.

As to `CCOC(=O)N1CCN(CCC(=O)c2ccc(Br)cc2)CC1`, the Potency entry was “inactive”.

On to `O=C(NC1CCN(c2ncccn2)CC1)c1c(F)cccc1F`, for which the Potency entry is “inactive”.

Take `COc1cc(OC)c2ccc(=O)oc2c1C(CCN1CCOCC1)c1ccc(N(C)C)cc1` (stereo not given): the Potency entry was “inactive”.

On to `O=C(CSc1nnc(-c2c[nH]c3ccccc23)o1)c1ccc(-c2ccccc2)cc1`, for which the Potency was 35.5 µM (active).

For the molecule `CCc1cc2c(N3CCN(C(=O)c4ccco4)CC3)ncnc2s1`, the Potency was 35.5 µM (active).

For `O=C1Cc2ccccc2Sc2c(OCCN3CCCCC3)cccc21`, the Potency is 126 µM (active).

Take `C=C(C)CNC(=S)Nc1cccc2cnccc12`: the Potency entry was “inactive”.

Take `Cc1ccc(C(=O)Sc2cccccc2=O)cc1`: the Potency entry is “inactive”.

On to `CCc1ccccc1NC(=O)COc1cccc(-n2cnnn2)c1`, for which the Potency result was “inactive”.

`O=C(O)CCC(=O)Nc1ccc(SSc2ccc(NC(=O)CCC(=O)O)cc2)cc1`: the Potency result is “inactive”.

For `COc1ccc(C)cc1N(C(=O)c1snc(C(N)=O)c1N)C(C(=O)NC1CCCC1)c1ccc(F)cc1` (stereo not given), the Potency result is “inactive”.

Consider `CCCCCC1CCC(C(=O)NCCN2CCOCC2)CC1` (stereo not given), for which the Potency result is “inactive”.

As to `CN1C[C@@H]2C[C@H]1CN2c1cc2c(cc1F)c(=O)c(C(=O)O)cn2C1CC1`, the Potency result is “inactive”.

As for `O=C(Nc1nnc(-c2ccccc2SCc2ccccc2)s1)Nc1ccccc1F`, the Potency is 22.4 µM (active).

Take `Cc1sc2ncnc(NC3CCN(Cc4ccccc4)CC3)c2c1C`: the Potency was 28.2 µM (active).

With `CCOC(=O)c1cnc2ccc(OCC)cc2c1N1CCN(C)CC1`, the Potency is 31.7 µM (active).
